Compound activity (PubChem BioAssay)
WT yeast gro inh: growth inhibition of WT strain, primary screen, mitochondrial fusion inhibitor project, WT and mutant strains, chemical genetic; 190,000 tested, 2.1% active; AID 1362, 2008; mitochondrial fusion phenotypic screen; inhibition, % at 10 µM; in the data active means inhibition above about 58%; tested in S. cerevisiae
ROMK mod: ROMK potassium channel modulators, primary screen, cell-based, thallium flux, MLSMR library; AID 1918, 2009; B-score at 10 µM; ATP-sensitive inward rectifier potassium channel 1 (Homo sapiens), P48048; Tet-inducible ROMK, thallium flux fluorescence; actives lie on both sides; 130,000 tested, 2% active;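 active means signal ratio slope over the read window, or its plate-corrected B-score, at least 3 SD from the plate mean, either direction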;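 further: B-score of the F/F0 ratio slope over 7 to 12 s after thallium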
Cl transport mod: KCC2 cotransporter modulators, thallium flux, primary screen, cell-based, HEK293 KCC2, FluoZin-2 fluorescence, MLSMR; Solute carrier family 12 member 5 (Homo sapiens), Q9H2X9; KCC2 cells, thallium flux FluoZin-2 fluorescence; B-score of Tl+ flux slope (higher = more flux/activation; lower = inhibition) at 10 µM; AID 1456, 2008; 190,000 tested, 2.2% active;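 active means thallium flux slope and its plate-corrected score both differing from the plate sample mean at a set confidence after two filtering rounds, in either direction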;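 further: slope of fluorescence scaled to starting intensity during 10 to 20 s after thallium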
Target sequence (Q9H2X9 whole entry, looked up): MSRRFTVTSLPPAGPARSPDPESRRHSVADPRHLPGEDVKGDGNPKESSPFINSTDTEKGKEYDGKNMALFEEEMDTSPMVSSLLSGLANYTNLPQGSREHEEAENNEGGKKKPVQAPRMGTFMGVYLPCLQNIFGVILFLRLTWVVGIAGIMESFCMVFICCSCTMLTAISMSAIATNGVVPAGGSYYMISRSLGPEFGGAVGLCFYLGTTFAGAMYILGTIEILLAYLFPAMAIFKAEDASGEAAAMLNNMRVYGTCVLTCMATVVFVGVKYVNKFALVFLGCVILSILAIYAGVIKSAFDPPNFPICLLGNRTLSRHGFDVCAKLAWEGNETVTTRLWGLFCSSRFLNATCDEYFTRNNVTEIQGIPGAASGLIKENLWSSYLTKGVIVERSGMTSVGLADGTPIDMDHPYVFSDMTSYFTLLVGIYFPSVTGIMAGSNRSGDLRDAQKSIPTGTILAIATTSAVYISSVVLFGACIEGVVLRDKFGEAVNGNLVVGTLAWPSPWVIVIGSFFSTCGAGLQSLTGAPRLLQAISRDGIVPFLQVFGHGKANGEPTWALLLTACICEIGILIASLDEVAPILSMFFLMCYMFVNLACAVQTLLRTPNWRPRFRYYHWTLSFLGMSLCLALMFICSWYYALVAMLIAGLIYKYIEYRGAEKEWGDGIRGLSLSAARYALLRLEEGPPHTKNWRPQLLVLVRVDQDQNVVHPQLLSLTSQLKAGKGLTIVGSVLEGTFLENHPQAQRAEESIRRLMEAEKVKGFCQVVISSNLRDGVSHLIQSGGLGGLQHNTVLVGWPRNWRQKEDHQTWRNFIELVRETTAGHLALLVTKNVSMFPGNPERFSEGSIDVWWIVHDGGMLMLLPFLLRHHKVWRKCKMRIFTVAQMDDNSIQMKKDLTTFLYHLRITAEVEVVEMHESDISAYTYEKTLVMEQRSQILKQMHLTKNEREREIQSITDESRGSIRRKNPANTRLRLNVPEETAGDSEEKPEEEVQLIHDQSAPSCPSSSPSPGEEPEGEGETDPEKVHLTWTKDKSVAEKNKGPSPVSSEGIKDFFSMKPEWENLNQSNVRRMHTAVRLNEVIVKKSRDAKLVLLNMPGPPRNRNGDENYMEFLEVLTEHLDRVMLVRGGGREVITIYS
m-calpain inh: inhibitors of pig calpain II, primary screen, biochemical, fluorogenic peptide substrate, 1536-well; purified calpain II, 30 min; AID 1236, 2008; inhibition, % at 16 µM; 220,000 tested, 0.37% active;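 active means inhibition above about 50%, limit read from the data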
L major viab: Leishmania major promastigote growth inhibition, primary screen. Leishmania major promastigotes, resazurin fluorescence viability. inhibition, % at 10 µM. 200,000 tested, 9% active. AID 1063, 2008; in the data active means inhibition above about 50%;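 further: promastigotes grown with compound for 44 hours at 28 °C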
* hit, by the source's call. The list is not random: actives were taken first. Their share in the collection is about 12%.

For Cc1onc(-c2c(Cl)cccc2Cl)c1C(=O)N=S(C)(=O)c1ccccc1 (configuration not stated) the results were Cl transport mod -0.99 and m-calpain inh -4.
For O=C(CCc1ccccc1)Nc1nnc(-c2cccs2)o1 the results were WT yeast gro inh 3, m-calpain inh -8 and L major viab 57*.
Screening COc1ccc(C(=O)NCC(C)(C)SCc2c(C)cc(C)cc2C)cc1 returned WT yeast gro inh 35, Cl transport mod 1.3, m-calpain inh 56* and L major viab 3.
COc1ccc(CNc2cc(NCCCO)c([N+](=O)[O-])c3nonc23)cc1 was read as WT yeast gro inh 6, ROMK mod -1.5, Cl transport mod -0.58, m-calpain inh 41 and L major viab 67*.
For Cc1cc(OCC(=O)NCCCN(C)C)cc(C)c1Br the results were WT yeast gro inh -6, ROMK mod -0.86, m-calpain inh 1 and L major viab 100*.
For CCOC(=O)C1(Cc2ccc(Cl)cc2)CCN(Cc2cnc(N)nc2)CC1 the results were WT yeast gro inh 0, ROMK mod -1.1, Cl transport mod 0.42, m-calpain inh 2 and L major viab 53*.
For Fc1cccc(NC(=S)NCCCN2CCOCC2)c1 the results were WT yeast gro inh -1, Cl transport mod 0.4, m-calpain inh -12 and L major viab 72*.
`O=C(Cn1nnc(-c2cccc(C(F)(F)F)c2)n1)NC1CCCC1` gave WT yeast gro inh 7, ROMK mod 0.59, Cl transport mod 0.039, m-calpain inh 13 and L major viab -5.
Screening Cc1ccc(Nc2c(N)c(=O)oc3ccccc23)cc1 returned WT yeast gro inh -14, Cl transport mod -0.39, m-calpain inh -3 and L major viab 73*.
`O=C(CCC(=O)c1ccc(F)cc1)Nc1cccc(S(=O)(=O)Nc2cccc(Cl)c2)c1` gave WT yeast gro inh -36, ROMK mod 0.33, Cl transport mod -0.56, m-calpain inh -24 and L major viab 69*.
For CCOC(=O)C(CCCCC(NC(C)=O)(C(=O)OCC)C(=O)OCC)(NC(C)=O)C(=O)OCC the results were Cl transport mod -1.4 and m-calpain inh -133.
Screening Cc1cc(Cl)ccc1OCC(=O)Nc1nc(-c2cccs2)cs1 returned WT yeast gro inh 60*, Cl transport mod -0.48, m-calpain inh 10 and L major viab 5.
For Cn1nc(C(=O)Nc2nnc(C3CC3)s2)c2ccccc2c1=O the results were WT yeast gro inh -10, Cl transport mod -0.41, m-calpain inh -36 and L major viab 6.
Screening COc1ccc(S(=O)(=O)Nc2cc(Sc3ncn[nH]3)c(O)c3ccccc23)cc1 returned WT yeast gro inh 94*, ROMK mod -6.3*, Cl transport mod -1.6, m-calpain inh 20 and L major viab 100*.
For O=C(NC(=S)NCC1CCCO1)c1ccc([N+](=O)[O-])cc1 (configuration not stated) the results were WT yeast gro inh 4, Cl transport mod 2.7, m-calpain inh -11 and L major viab 52*.
N#CCCCSc1nnc(-c2ccc(Cl)cc2)n1-c1ccccc1 was read as WT yeast gro inh -1, Cl transport mod -1.5, m-calpain inh 4 and L major viab 9.
O=C(NCc1ccccc1Cl)C(=O)NCC(c1ccco1)N1CCOCC1 (configuration not stated) was read as WT yeast gro inh 3, ROMK mod 0.55, Cl transport mod 0.13, m-calpain inh -1 and L major viab -2.
Screening Cc1ccc(-c2c[n+](CC(=O)c3ccc(Br)cc3)c3n2CCCCC3)cc1 returned WT yeast gro inh 11, ROMK mod -2.2, m-calpain inh -26 and L major viab 100*.
For COc1cc(/C=N/Nc2nc(N3CCCC3)nc(N3CCCC3)n2)ccc1O the results were WT yeast gro inh 29, ROMK mod 1.2, Cl transport mod -1.4, m-calpain inh -3 and L major viab 97*.
For CC(C)C(NS(=O)(=O)c1cccc2nsnc12)C(=O)NCc1ccco1 (configuration not stated) the results were ROMK mod 0.16, Cl transport mod 0.23 and m-calpain inh 2.
`Cc1ccc(-c2cc(C(F)F)n3ncc(C(=O)Nc4c(C)nn(Cc5ccccc5Cl)c4C)c3n2)cc1` gave WT yeast gro inh 76*, m-calpain inh -9 and L major viab 57*.
Screening COc1ccc(CCNC(=O)Cn2nnc(-c3ccc(N(C)C)cc3)n2)cc1OC returned WT yeast gro inh 4, ROMK mod 0.089, Cl transport mod -0.12, m-calpain inh -16 and L major viab 0.
For COc1ccc(NC(=O)NCc2ccccn2)cc1 the results were WT yeast gro inh -19, ROMK mod 0.7, Cl transport mod 0.25, m-calpain inh 11 and L major viab -8.
Screening CCn1c(=O)c2c(nc3n2CCN3c2ccccc2)n(C)c1=O returned WT yeast gro inh -14, ROMK mod 0.93, Cl transport mod 0.34, m-calpain inh 8 and L major viab -4.
For CC1CCN(C(=O)c2ccc(CNc3c(N4CCCC4)c(=O)c3=O)cc2)CC1 the results were ROMK mod -0.97, Cl transport mod 1.3 and m-calpain inh 8.
Screening Cc1ccc(C(=O)Nc2cccc(C(=O)NCc3ccccc3)c2)o1 returned WT yeast gro inh 7, ROMK mod 0.47, Cl transport mod 0.22, m-calpain inh 22 and L major viab 92*.
Screening O=C(O)CN(c1ccccc1[N+](=O)[O-])S(=O)(=O)c1ccccc1 returned WT yeast gro inh -8, ROMK mod -0.22, Cl transport mod -0.8, m-calpain inh -13 and L major viab 5.
`O=C(c1cnc2sccn2c1=O)N(Cc1ccccc1)c1ccccn1` gave WT yeast gro inh 1, Cl transport mod 0.54, m-calpain inh 85* and L major viab -7.
O=C(O)c1cccc2c1C(=O)c1cccc3snc-2c13 was read as Cl transport mod -0.46 and m-calpain inh -11.
For CC1=CC(C)(C)n2c(O)c(N=NC(N)=S)c3c(C)c(C)cc1c32 the results were Cl transport mod 0.17 and m-calpain inh 36.
Screening CCCn1nnc(NC(=S)NC(=O)/C=C/c2ccc(Cl)cc2)n1 returned Cl transport mod 0.1 and m-calpain inh 0.
Screening CCOc1cc(CNc2cccc3ccccc23)cc(Br)c1OCC(=O)NC(C)(C)C returned WT yeast gro inh -3, ROMK mod 1.6, Cl transport mod 0.85, m-calpain inh 9 and L major viab 15.
